# Screens: PubChem BioAssay, Broad Institute
# Shown are actives, neighbours in structure and some others; about 1.2% of the full set was active somewhere.
# Glyco luc inh: blocks N-linked glycosylation in D54 reporter cells; D54 ERlucT glycosylation luciferase reporter, 24 h; percent of 100 nM tunicamycin response; reporter increase, % at 12.5 µM; actives 0.23% (n = 360,000); AID 588692;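 active means mean luciferase reporter signal, scaled so untreated is 0 and the glycosylation-blocking control 100, at or above a set limit in every replicate; inconclusive means mean reaches the limit but not every replicate does; inactive means mean below the limit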;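 further: luciferase carries N-glycosylation sites so blocking glycosylation raises the light; 0% = median of neutral control wells and 100% = median of 100 nM tunicamycin wells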
# RAD54 branch: inhibitors of human RAD54 branch migration | actives 0.14% (n = 360,000) | RAD54 Holliday junction branch migration, FAM/BHQ fluorescence | Q92698 | inhibition, % at 10.4 µM;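 active means mean normalized replicate activity at least 40 and at least half of replicates scoring 40 or more; inconclusive means only one of the two criteria met; inactive means mean below 40 and under half of replicates reaching 40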;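 further: 0% = median of neutral control wells and 100% = median of positive control wells; inhibitors cause a drop in the FAM fluorescence signal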
# CASP6 VEID inh: blocks human caspase-6 cleavage activity; P55212; purified caspase-6, Z-VEID-R110 cleavage fluorescence; inhibition, % at 12.5 µM; actives 0.53% (n = 350,000);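 active means mean inhibition across replicates at least about 35%, with every replicate also reaching that limit, limit read from the data; inconclusive means only one of the two criteria met; inactive means neither criterion met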;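 further: 0% = median of neutral control wells and 100% = no fluorescence left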
# Target sequence (P55212 24-179 limits assumed): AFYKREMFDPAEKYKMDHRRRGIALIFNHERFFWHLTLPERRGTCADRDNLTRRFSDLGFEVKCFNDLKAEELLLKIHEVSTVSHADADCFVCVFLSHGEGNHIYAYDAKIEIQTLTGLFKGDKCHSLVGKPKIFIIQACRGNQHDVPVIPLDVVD
# Target sequence (P55212 194-293 limits assumed): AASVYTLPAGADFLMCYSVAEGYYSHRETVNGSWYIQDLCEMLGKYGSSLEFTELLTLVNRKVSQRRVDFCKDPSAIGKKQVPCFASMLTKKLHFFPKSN
# RAD52 inh: inhibitors of human RAD52 DNA annealing; inhibition, % at 18.7 µM; P43351; AID 651710; actives 0.46% (n = 360,000); recombinant RAD52 DNA annealing, FRET fluorescence;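 active means every replicate showing at least 50% inhibition; inconclusive means mean inhibition at least 50% but not in every replicate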
# MLL AF4-AF9 inh: inhibitors of human MLL-AF4/AF9 interaction | AID 651704 | inhibition, % at 10 µM | actives 0.47% (n = 350,000) | AlphaScreen, biotin-AF4 peptide binding to FLAG-AF9 | P42568;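 active means every replicate reaching a set inhibition limit, whatever the replicate mean, cut at about 25% in these data; inconclusive means mean inhibition reaches that limit but some replicates miss it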;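 further: 0% = plate neutral control median and 100% = total signal loss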
# RAD52 DNA ctr: DNA binding artifact in RAD52 counter-screen | shares compounds with RAD52 inh | actives 8% (n = 1,000) | Salmon sperm DNA/acridine orange FP displacement | AID 652128 | AC50, µM;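 active means fitted half-maximal concentration for signal loss at or below twice the highest dose tested, in every separate run, actives reach about 64 µM in these data; inconclusive means runs disagree, or flat partial signal loss, or poor fit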
# Numbers without * were called inactive; i = inactive; ? = inconclusive; . = not tested or not shown.
SMILES,Glyco luc inh,RAD54 branch,CASP6 VEID inh,RAD52 inh,MLL AF4-AF9 inh,RAD52 DNA ctr
OCCN1CCN(CCCN2c3ccccc3Sc3ccc(C(F)(F)F)cc32)CC1,-1,?,6,56*,18,i
CCOC(=O)N1CCN(C(=S)Nc2ccc3nc(N4CCN(CC)CC4)cc(C)c3c2)CC1,-4,37,-56,54*,14,i
CCNC(=O)[C@H]1[C@H](CO)[C@H]2Cn3c(ccc(C4=CCCC4)c3=O)[C@@H]1N2C(=O)CC,.,-25,-3,-4,-2,.
Cc1cc(OCCCN2CCC(C(O)(c3ccccc3)c3ccccc3)CC2)ccc1Br,.,.,-2,55*,1,i
C[C@@H]1CN([C@@H](C)CO)C(=O)c2cc(NS(=O)(=O)c3ccc(Cl)cc3)ccc2O[C@@H](C)CCCCO[C@@H]1CN(C)C(=O)c1ccccc1,.,0,0,14,-1,.
Cc1c(NC(=O)C(C)OC(=O)c2sc3ccccc3c2Cl)c(=O)n(-c2ccccc2)n1C (centres undefined),0,.,1,3,-24,.
COc1ccc2c3c([nH]c2c1)[C@@H](CO)N(C(=O)C1CCC1)CC31CCN(C(=O)c2ccccn2)CC1,.,.,-2,7,-4,.
C[C@@H]1CN([C@@H](C)CO)C(=O)c2cc(NS(=O)(=O)c3ccc(F)cc3)ccc2O[C@@H]1CN(C)S(=O)(=O)c1cccs1,.,-2,0,-9,2,.
CN(C)CC(=O)N1CCCCN2[C@H](CO)[C@@H](c3ccc(/C=C/c4ccccc4)cc3)[C@@H]2C1,.,5,4,44,-6,.
Cc1ccc2sc(N(CCCN(C)C)C(=O)CN3C(=O)c4ccccc4C3=O)nc2c1C,-1,20,-15,69*,16,i
COc1cc(/C=C2\C(=N)N3N=C(S(C)(=O)=O)SC3=NC2=O)ccc1OCCOc1ccc(C)cc1,2,-9,16,-19,7,.
OC1CC2CCC(C1)N2CCCN1c2ccccc2Sc2ccc(Cl)cc21 (centres undefined),-7,18,-17,91*,19,i
CCCN(CCC)CCCNC(=S)Nc1ccc2nc(N3CCN(CC)CC3)cc(C)c2c1,-2,.,-62,97*,18,i
O=C(CCCC(=O)c1ccccc1)Nc1ccc(F)cc1,-1,7,2,-4,-5,.
CCCNC(=O)N1CC(=O)N2[C@@H](CO)[C@H](c3ccc(C#Cc4cccc(F)c4)cc3)[C@@H]2C1,.,.,-1,-9,-2,.
CCN(CC)CCNC(=O)c1cc(-c2ccco2)nc2ccccc12,2,.,-126,78*,6,i
C[C@@H]1CN([C@@H](C)CO)S(=O)(=O)c2ccc(C#Cc3ccccc3)cc2O[C@H]1CN(C)S(C)(=O)=O,.,1,1,-20,-1,.
C[C@@H]1CN([C@H](C)CO)S(=O)(=O)c2ccc(C3=CCCC3)cc2O[C@H]1CN(C)C(=O)C1CCOCC1,.,-6,-2,7,-1,.
CN(CC(=O)Nc1ccc(S(=O)(=O)N2CCCC2)cc1)CC(=O)Nc1cccc(F)c1,-4,-2,4,58*,1,i
COCC(=O)Nc1ccc2c(c1)[C@@H]1C[C@@H](CC(=O)NCc3ccccc3F)O[C@@H](CO)[C@@H]1O2,.,-8,4,-6,1,.
Oc1ccccc1/C=N/[n+]1ccccc1,0,-7,-5,58*,6,i
Cc1ccc(NC(=O)CSc2sc3c(O)cc(=O)[nH]c3c2C#N)c(F)c1,2,5,29,-57,-2,.
C[C@@H]1CN([C@@H](C)CO)C(=O)c2cc(C3=CCCC3)cnc2O[C@H]1CN(C)Cc1ccccc1,.,-10,-4,11,6,.
CCOC(=O)c1cc(NC(=O)N(C(C)C)C2CCCCC2)c(C)nc1C,1,-10,1,96*,-5,i
CC[C@H](C)Cc1cn([C@@H](CCCN=C(N)N)C(=O)NCCCCCCCCCCC(=O)N2CCNCC2)nn1,0,12,-41,52*,-29,i
CCOc1ccc(CCN2C(=S)N([C@@H](Cc3ccc(O)cc3)CN3CCC[C@@H]3CN3C(=S)NC[C@@H]3Cc3ccccc3)C[C@@H]2CC(C)C)cc1,-9,-1,1,51*,2,i
O=C(CCN1C(=O)/C(=C\c2cccs2)SC1=S)Nc1ccc(C(=O)O)cc1,-1,-7,5,-155,4,.
COc1ccc2c3c([nH]c2c1)[C@@H](CO)N(C(C)=O)CC31CN(C(=O)c2ccc3c(c2)OCO3)C1,.,.,3,-5,18,.
Oc1ccc(C[C@H]2CNC(=S)N2CC2CCCN2C[C@H](Cc2ccc(O)cc2)N2C[C@H](Cc3ccc(O)cc3)N(CC3CCCCC3)C2=S)cc1 (some centres undefined),-3,-6,3,55*,1,i
